The values that follow come from PubChem BioAssay (NCATS).

Several values for one entry are separate records, joined by “and”; a condition that tells them apart may be missing. Equal values may be shown once. Records with an inconclusive call do not appear. A structure can be active in one record and inactive in another. Activity calls are given as the source filed them. Calls follow the shape of the dose curve; as a rule, active = well fitted curve in the direction sought with a large enough effect; inconclusive = small, poorly fitted or top-dose-only effect, or another doubt; inactive = no such curve, though single readings can be large or run the other way.
% is scaled to controls: 0 for no effect and ±100 for the full control effect; potency is read from the fitted curve at half-maximal effect.

The nature of this assay: qHTS Assay for Identifying Gametocytocidal Compounds (AID 743244).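 As to max response: actives lower the fluorescent signal which means gametocytes are killed.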 As to conditions: P. falciparum 3D7 stage III-V gametocytes, alamarBlue, 72 h; max response: stronger effect = lower value. The gist of the method:
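Stage III–V gametocytes of P. falciparum 3D7 were seeded at 20,000 cells/well onto pre-dispensed compounds. After 72 h, 37 °C, 5% CO2, alamarBlue was added for another 24 h.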
Background: qHTS replaces the single test concentration by a dilution series.
On to `NC(=O)CS(=O)C(c1ccccc1)c1ccccc1` (stereo not drawn), for which the max response was -2.53% (inactive).

For the molecule `Clc1ccc2c(c1)C(c1ccccc1)=NCc1nncn1-2`, the max response is 5.88% (inactive). The same measure, in the same setting: with `NNc1ccccc1` the figure was -4.92% (inactive). Take `CN1CC[C@]23c4c5ccc(O)c4O[C@H]2[C@@H](O)CC[C@H]3[C@H]1C5`: the max response is 10.1% (inactive).

For `C[C@H](N)C(=O)c1ccccc1`, the max response was 39.4% (inactive) and -13% (inactive). With `NC1=NC(=O)C(c2ccccc2)O1` (stereo not drawn), the max response is -7.8% (inactive). Still for that read-out and setting: with `CCCCCCCCCC(=O)O[C@H]1CC[C@H]2[C@@H]3CCC4=CC(=O)CC[C@@H]4[C@H]3CC[C@]12C` the figure was 5.38% (inactive).

With `CCOC(=O)C1=C(COCCN)NC(C)=C(C(=O)OC)C1c1ccccc1Cl` (stereo not drawn), the Potency was 20 µM (active) and the max response is -0.484% (inactive). With `COP(=S)(OC)Oc1ccc(S(=O)(=O)N(C)C)cc1`, the max response was 17.5% (inactive). `CCN(CC)CCc1c[nH]c2ccccc12`: the max response was 14.8% (inactive).

For `Cc1nnc2n1-c1ccc(Cl)cc1C(c1ccccc1)=NC2`, the max response is 35.3% (inactive).

For `CC(C)C[C@H](CN)CC(=O)O`, the max response is 2.29% (inactive). Still for that read-out and setting: with `COc1ccc2c(c1)C13CCCC[C@@H]1C(C2)N(C)CC3` (stereo partly drawn) the figure was 7.6% (inactive); with `CN[C@@H](C)Cc1ccccc1`, 5.78% (inactive). On to `COC1CC(=C(c2cccs2)c2cccs2)C[N+](C)(C)C1` (stereo not drawn), for which the Potency is 8.91 µM (active). Consider `COc1cccc(C(=O)CCN[C@@H](C)[C@H](O)c2ccccc2)c1`, for which the Potency was 31.6 µM (active). For `CN1C(=O)C(O)N=C(c2ccccc2)c2cc(Cl)ccc21` (stereo not drawn), the max response was 6.95% (inactive).
